The supplement of paper PMC12645437, “Orthogonal IMiD-Degron Pairs Induce Selective Protein Degradation in Cells” (ACS Chemical Biology, 2025)
Whole data set: some 8,300 sequences, median “log2 fold change of degron read counts, EGFP-low vs EGFP+ sorted cells (limma voom), compound-induced degradation” near -1.1, cut for the highest 2% near 3.2. Only a selection was taken, and the highest values are over-represented in it overall.

T1: CRBN, Q96SW2
T1 chain: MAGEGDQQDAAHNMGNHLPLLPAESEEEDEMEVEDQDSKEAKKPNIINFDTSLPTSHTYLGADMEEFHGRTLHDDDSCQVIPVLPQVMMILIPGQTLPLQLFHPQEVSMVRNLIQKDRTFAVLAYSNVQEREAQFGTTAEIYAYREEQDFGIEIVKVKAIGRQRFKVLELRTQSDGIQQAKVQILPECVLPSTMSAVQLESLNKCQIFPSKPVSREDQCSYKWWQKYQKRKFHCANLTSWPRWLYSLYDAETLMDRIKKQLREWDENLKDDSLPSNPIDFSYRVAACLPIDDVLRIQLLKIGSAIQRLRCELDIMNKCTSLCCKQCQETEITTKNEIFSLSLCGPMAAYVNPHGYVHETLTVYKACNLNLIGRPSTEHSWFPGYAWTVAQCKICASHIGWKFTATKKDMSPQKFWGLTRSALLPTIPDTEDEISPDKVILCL


Biological target: T1, CRBN, Q96SW2
Test: log2 fold change of degron read counts, EGFP-low vs EGFP+ sorted cells (limma voom), compound-induced degradation; higher = more compound-induced degradation of the degron-EGFP fusion; degrons are variants of IKZF1/3 zinc finger 2; compound dose not given here
Conditions: Jurkat, 18 h
[1] = compound: compound 19 (5-tert-butyl-thalidomide)
[2] = compound: compound 22 (5-morpholino-thalidomide)
[3] = compound: compound 33 (diphenyl IMiD analogue)
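Also: pooled lentiviral library of zinc finger degron-EGFP fusions in mCherry-positive Jurkat cells, FACS-sorted after compound exposure, with degron abundance counted by next-generation sequencing.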

Sequence | log2 fold change of degron read counts [1] | log2 fold change of degron read counts [2] | log2 fold change of degron read counts [3] | log2 fold change of degron read counts (compound: thalidomide)
FLCPICGREFTQKGNLLRHIKL [46F_47L_49P_50I_52G_53R_54E_55F_67L_, Q9UKT9] | -2.12 | -2.2 | -0.686 | 0.04
FNCNICGAIFTQKGNLLRHIKL [46F_47N_49N_50I_52G_53A_54I_55F_67L_, Q9UKT9] | -1.14 | -1.24 | -0.567 | -1.09
FQCDQCGAWFTQKGNLLRHIKL [46F_47Q_49D_50Q_52G_53A_54W_55F_67L_, Q9UKT9] | -2.29 | -2.57 | -1.93 | -1.39
FFCNVCGAAFTQKGNLLRHIKL [46F_47F_49N_50V_52G_53A_54A_55F_67L_, Q9UKT9] | 1.2 | 1.43 | 0.704 | -0.812
FVCPICGAYFTQKGNLLRHIKL [46F_47V_49P_50I_52G_53A_54Y_55F_67L_, Q9UKT9] | 0.319 | 1.86 | 1.7 | 2.59
FICPICGAYFTQKGNLLRHIKL [46F_47I_49P_50I_52G_53A_54Y_55F_67L_, Q9UKT9] | -0.481 | 2.03 | 1.75 | 1.86
FTCPICGAYFTQKGNLLRHIKL [46F_47T_49P_50I_52G_53A_54Y_55F_67L_, Q9UKT9] | 1 | 2.25 | 2.83 | 3.31
FQCPICGAYFTQKGNLLRHIKL [46F_47Q_49P_50I_52G_53A_54Y_55F_67L_, Q9UKT9] | -1.06 | 0.884 | 1.61 | 3.36
FCCPICGAYFTQKGNLLRHIKL [46F_47C_49P_50I_52G_53A_54Y_55F_67L_, Q9UKT9] | 1.38 | 1.19 | 1.52 | 1.42
FNCPICGAYFTQKGNLLRHIKL [46F_47N_49P_50I_52G_53A_54Y_55F_67L_, Q9UKT9] | 2.2 | 1.13 | 0.721 | 0.825
FYCPICGAYFTQKGNLLRHIKL [46F_47Y_49P_50I_52G_53A_54Y_55F_67L_, Q9UKT9] | 3.26 | 3.12 | 2.39 | 1.01
FWCPICGAYFTQKGNLLRHIKL [46F_47W_49P_50I_52G_53A_54Y_55F_67L_, Q9UKT9] | 2.72 | 2.69 | 2.4 | 0.973
FSCPICGAYFTQKGNLLRHIKL [46F_47S_49P_50I_52G_53A_54Y_55F_67L_, Q9UKT9] | 2.23 | 1.26 | 2.17 | 1.38
LECPICGFPCTQKGNLLRHIKL [46L_47E_49P_50I_52G_53F_54P_55C_67L_, Q9UKT9] | -1.29 | -1.77 | -0.153 | 1.04
FGCNQCGHHFTQKGNLLRHIKL [46F_47G_49N_50Q_52G_53H_54H_55F_67L_, Q9UKT9] | -2.24 | -2.34 | -1.76 | -1.83
FGCEICGHTFTQKGNLLRHIKL [46F_47G_49E_50I_52G_53H_54T_55F_67L_, Q9UKT9] | -3.25 | -2.98 | -3.48 | -3.14
FMCEICGHIFTQKGNLLRHIKL [46F_47M_49E_50I_52G_53H_54I_55F_67L_, Q9UKT9] | -2.42 | -2.92 | -1.97 | -2.73
LQCNQCGFNCTQKGNLLRHIKL [46L_47Q_49N_50Q_52G_53F_54N_55C_67L_, Q9UKT9] | -2.28 | -2.12 | -2.51 | -1.67
